From PubChem BioAssay AID1159580 (chemical genetic matrix, 2015)
Values joined by “and” are separate entries in the source; they are usually repeats but may differ in a detail not shown here. Equal entries are not always repeated. Among all 5,500 compounds or so, about 2,000 (36%) were called active. About 18% were inconclusive and are not listed. Rule as the data show it: active = normalized growth mostly below about 0.91 (no sharp cut-off); inconclusive = no clear call, values can overlap the other calls; inactive = mostly above about 0.92. This is one part of the list.

Test: chemical genetic growth profiling, strain panel (AID 1159580);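 also: tested at 20 µM; growth read once vehicle control cultures reached saturation at 30 °C; 1 = growth at the plate median or of vehicle wells; lower values mean less growth of the strain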
Details: S. cerevisiae deletion strains, growth OD

Measured: normalized growth

CCn1cc(C(=O)O)c(=O)c2cc3c(cc21)OCO3
inactive: locus YAL013W, strain DEP1, active compounds read low 1.01 | locus YAL021C, strain ccr4, active compounds read low 0.967 | locus YAL026C, strain drs2, active compounds read low 0.982 | locus YAL030W, strain snc1, active compounds read low 0.977 | locus YAL040C, strain CLN3, active compounds read low 0.97 | locus YBL061C, strain skt5, active compounds read low 0.977 | locus YBR009C, strain hhf1, active compounds read low 0.977 | locus YBR021W, strain FUR4, active compounds read low 1.01 | locus YBR023C, strain chs3, active compounds read low 0.957 | locus YBR171W, strain sec66, active compounds read low 0.962 | locus YBR229C, strain ROT2, active compounds read low 1.01 | locus YBR231C, strain swc5, active compounds read low 0.979 | locus YBR279W, strain paf1, active compounds read low 0.977 | locus YCL011C, strain gbp2, active compounds read low 0.974 | locus YCL016C, strain dcc1, active compounds read low 0.988 | locus YCL029C, strain bik1, active compounds read low 0.997 | locus YCL061C, strain MRC1 (second series), active compounds read low 0.991 | locus YCL061C, strain MRC1, active compounds read low 0.971 | locus YCL069W, strain vba3, active compounds read low 0.98 | locus YCR088W, strain abp1, active compounds read low 0.981 | locus YDL005C, strain med2, active compounds read low 0.971 | locus YDL035C, strain GPR1, active compounds read low 1.02 | locus YDL040C, strain nat1, active compounds read low 0.985 | locus YDL074C, strain BRE1, active compounds read low 1.06 | locus YDL101C, strain DUN1, active compounds read low 1.02 | locus YDL134C, strain PPH21, active compounds read low 1 | locus YDL185W, strain tfp1, active compounds read low 0.999 | locus YDL192W, strain arf1, active compounds read low 0.99 | locus YDR001C, strain nth1, active compounds read low 0.979 | locus YDR069C, strain doa4, active compounds read low 0.989 | locus YDR101C, strain arx1, active compounds read low 0.993 | locus YDR137W, strain rgp1, active compounds read low 0.857 | locus YDR150W, strain NUM1, active compounds read low 0.99 | locus YDR159W, strain sac3, active compounds read low 0.996 | locus YDR162C, strain NBP2, active compounds read low 1.01 | locus YDR195W, strain ref2 0.983 | locus YDR297W, strain sur2, active compounds read low 0.98 | locus YDR318W, strain mcm21, active compounds read low 1 | locus YDR334W, strain swr1, active compounds read low 0.955 | locus YDR335W, strain msn5, active compounds read low 0.984 | locus YDR363W, strain ESC2, active compounds read low 0.973 | locus YDR388W, active compounds read low 0.99 | locus YDR392W, strain spt3, active compounds read low 0.914 | locus YDR502C, strain sam2, active compounds read low 1.01 | locus YEL003W, strain gim4, active compounds read low 1 | locus YEL037C, strain rad23, active compounds read low 0.975 | locus YEL061C, strain CIN8 (second series), active compounds read low 0.98 | locus YEL061C, strain CIN8, active compounds read low 1.01 | locus YER002W, strain NOP16, active compounds read low 0.967 | locus YER015W, strain faa2, active compounds read low 0.983 | locus YER016W, strain bim1, active compounds read low 0.993 | locus YER110C, active compounds read low 0.991 | locus YER111C, strain swi4, active compounds read low 0.972 | locus YER155C, strain BEM2 (second series), active compounds read low 0.979 | locus YER155C, strain BEM2, active compounds read low 1.01 | locus YER167W, strain BCK2, active compounds read low 1.01 | locus YFR010W, strain ubp6, active compounds read low 0.97 | locus YGL078C, strain dbp3, active compounds read low 0.99 | locus YGL086W, strain mad1, active compounds read low 1.01 | locus YGL167C, strain pmr1, active compounds read low 0.976 | locus YGL173C, strain kem1, active compounds read low 0.974 | locus YGL227W, strain vid30, active compounds read low 0.978 | locus YGL240W, strain doc1, active compounds read low 0.988 | locus YGL248W, strain PDE1, active compounds read low 1.02 | locus YGL253W, strain hxk2, active compounds read low 0.991 | locus YGR135W, strain pre9, active compounds read low 0.99 | locus YGR229C, strain SMI1, active compounds read low 1.02 | locus YGR252W, strain gcn5, active compounds read low 1 | locus YHR013C, strain ard1, active compounds read low 0.959 | locus YHR027C, strain rpn1, active compounds read low 0.971 | locus YHR030C, strain SLT2, active compounds read low 1.01 and 1.07 | locus YHR079C, strain IRE1 (second series), active compounds read low 0.992 | locus YHR079C, strain IRE1, active compounds read low 1.11 | locus YHR094C, strain hxt1, active compounds read low 0.987 | locus YHR129C, strain ARP1, active compounds read low 1.01 | locus YHR142W, strain chs7, active compounds read low 0.933 | locus YHR200W, strain rpn10, active compounds read low 1 | locus YIL066C, strain RNR3, active compounds read low 1.02 | locus YIL073C, strain SPO22, active compounds read low 0.987 | locus YIL125W, strain kgd1, active compounds read low 0.995 | locus YIR030C, strain dcg1, active compounds read low 0.999 | locus YJL092W, strain hpr5, active compounds read low 0.981 | locus YJL095W, strain BCK1 (second series), active compounds read low 0.983 | locus YJL095W, strain BCK1, active compounds read low 1.03 and 1.04 | locus YJL115W, strain asf1, active compounds read low 0.974 | locus YJL129C, strain trk1, active compounds read low 0.974 | locus YJL134W, strain LCB3, active compounds read low 1.01 | locus YJL154C, strain vps35, active compounds read low 0.969 | locus YJL164C, strain tpk1, active compounds read low 0.997 | locus YJL166W, strain qcr8, active compounds read low 0.969 | locus YJL168C, strain set2, active compounds read low 0.997 | locus YJL187C, strain SWE1 (second series), active compounds read low 1.03 | locus YJL187C, strain SWE1, active compounds read low 0.975 | locus YJR043C, strain POL32, active compounds read low 1.02
